# According to PubChem BioAssay AID588473 (Sanford-Burnham Center for Chemical Genomics, 2011):
# Screen size: about 350,000 compounds; about 1,600 (0.46%) were called active. The sample holds actives, similar compounds and a random draw of the others, so the mix is not that of the screen. Unmarked numbers belong to inactive results.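 The calls were made as follows: active = activation of at least 50%, plus an integration ratio under a set limit after plate pattern correction; inactive = the rest.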
# Test system: CRF-binding protein / CRF receptor 2 complex (human)
# Test: activators of CRF-R2 with CRF-BP – cell-based, HEK293, calcium dye fluorescence, uHTS, primary screen (AID 588473);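 also: plate controls were neutral control wells without compound for no effect and CRF at EC100 for full effect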
# Settings: calcium dye fluorescence (FLIPR), at 13.2 µM, hits give high values, percent of saturating CRF peptide response
row,SMILES,activation
1,O=C(CCCN=C1NS(=O)(=O)c2ccccc21)OCC(=O)c1ccc(F)c(F)c1,62% (active)
2,CC1=C(C(=O)OC2CCCCC2)C(c2cccnc2)n2ncnc2N1 (configuration not stated),-0.1%
3,NC(=O)c1ccc(NC(=O)COC(=O)c2c3c(nc4ccccc24)/C(=C\c2ccc4c(c2)OCO4)CCC3)cc1,255% (active)
4,Cc1onc(-c2ccccc2)c1C(=O)NNC(=S)NC(=O)c1ccc(F)cc1,181% (active)
5,COc1ccc(C(=O)NC(=S)NNC(=O)CCc2ccccc2)cc1,68.5% (active)
6,COCCCNC(=O)[C@H]1N2C(=O)c3ccccc3C2SC1(C)C (some centres not stated),53.6% (active)
7,CCOc1ccccc1N1CN(Cc2ccccc2)CNC1=S,-0.43%
8,CC1CCCCC1NCC(=O)Nc1ccccc1C(=O)Nc1ccccc1 (configuration not stated),-2.89%
9,CCCCCCCCNS(=O)(=O)CCNC1CCCCC1,-0.59%
10,COc1cc(N=Cc2c(O)c3ccccc3oc2=O)c(OC)cc1Cl,66.4% (active)
11,CCOc1ccc2nc(C(=O)N3CCCC(C)C3)sc2c1 (configuration not stated),0.48%
12,COc1ccc(/C=C(\C#N)C(=O)ONC2=NCCCCC2)cc1,-0.53%
13,CCC(C(=O)Nc1ccc(C(C)C)cc1)c1ccccc1 (configuration not stated),84.3% (active)
14,Nc1cc(=O)n(Cc2ccccc2)c(=O)n1Cc1ccccc1,-0.25%
15,CCc1ccc(NC(=O)CN2C(=O)COc3ccc(S(=O)(=O)N4CCCC4)cc32)cc1,-5.92%
16,CC1(C)N=C(c2ccccn2)C(C)(C)N1O,2.11%
17,Cc1cc2c(cc1C)[n+](C)cn2CC(O)COCC1CC=CCC1 (configuration not stated),0.16%
18,CC1CN(Cc2ccccc2)C(=S)NC1=O (configuration not stated),-2.85%
19,COc1ccc(C(=O)OCC(=O)NCC2CCCCC2)cc1S(=O)(=O)N1CCCc2ccccc21,1.36%

row,SMILES,activation
1,CN1C(=O)/C(=C\c2ccc(-c3ccccc3)o2)SC1=S,177% (active)
2,O=S(=O)(Nc1ccc(-c2ccc(N3CCOCC3)nn2)cc1)c1cc(Cl)ccc1Cl,0.21%
3,Cc1nn(CC(=O)NC2CCCCC2)c(=O)c2cccn12,-0.23%
4,CCC(=O)N1CCc2cc(Br)c(S(=O)(=O)NCCN3CCCCC3CC)cc21 (configuration not stated),-1.55%
5,CCCc1ccc(OCC(=O)NNC(=S)NC(=O)c2ccco2)cc1,60.1% (active)
6,O=C(NCCN1CCOCC1)C1CCN(S(=O)(=O)c2ccccc2)CC1,-0.1%
7,Cc1ccc(S(=O)(=O)N2CCCCC2)cc1NC(=O)c1cccnc1,6.52%
8,CC(=O)NC(CC(=O)Nc1nccs1)c1ccccc1 (configuration not stated),2.22%
9,Cc1ccc(-n2[nH]c(C)c(/C=N/N3C(=O)c4cccc5cccc(c45)C3=O)c2=O)cc1,113% (active)
10,COCCN(C(=O)CCC(=O)Nc1nccs1)C(C(=O)NC(C)(C)C)c1ccc(Cl)cc1 (configuration not stated),0.68%
11,CC(NC(=O)Nc1ccccc1)c1ccccc1 (configuration not stated),-0.98%
12,CC(C)c1nc(CNC(=O)CC2C(=O)NCCN2Cc2ccoc2)cs1 (configuration not stated),3.31%
13,O=S(=O)(c1cccc(C(F)(F)F)c1)N1CCN(c2cnccn2)CC1,-0.32%
14,O=C1N[C@@H](c2ccccc2)COC(=O)[C@H](Cc2ccc(F)cc2)C/C=C\C[C@@H]1CC(=O)N(CCO)Cc1ccccc1,-2%
15,COc1cc(C)c(C)cc1S(=O)(=O)N1CCCc2ccccc21,53.4% (active)
16,CSc1cccc(NC(=O)CN2C(=O)COc3ccc(S(=O)(=O)N4CCOCC4)cc32)c1,-1.06%
17,CN(C(=O)COC(=O)c1ccc(Br)o1)c1c(N)n(Cc2ccccc2)c(=O)[nH]c1=O,1.22%
18,COc1ccc(-n2c(-c3ccc(Cl)cc3)n[nH]c2=S)c(OC)c1,-2.26%
19,CCN(Cc1nc2ccccc2c(=O)[nH]1)Cc1cc(=O)oc2cc(C)c(C)cc12,-0.08%

row,SMILES,activation
1,CC1(C)Cc2c(sc(NC(=O)C(=O)NCC3CCCO3)c2C(=O)O)CO1 (configuration not stated),1.19%
2,CN(Cc1cc2cc(F)ccc2[nH]1)Cc1nc(-c2cnccn2)no1,-0.56%
3,CCOC(=O)c1c(NC(C)=O)sc2c(O)c(Br)ccc12,1.34%
4,CCC(=O)c1cc(F)ccc1OCC(=O)Nc1ccc2c(c1)OCCO2,0.29%
5,CC(C)n1c(CN2CCN(Cc3ccccc3)CC2)nc2ccccc21,1.04%
6,O=C(O)c1ccc(S(=O)(=O)c2ccccc2)s1,0.6%
7,Cc1ccc(CN(C)C[C@@H]2OCc3cnnn3CCCC(=O)N([C@@H](C)CO)C[C@H]2C)cc1,0.05%
8,CC(NC(=O)c1ccc(Cl)cc1)C(=O)N1CCCCC1 (configuration not stated),0.19%
9,CCN=c1sc(C(=O)Nc2ccccc2)c(C)n1CC,-2.99%
10,CCCn1nc(NC(=O)C(C)C)c2cc3cc(OC)ccc3nc21,-3.44%
11,Cc1csc(=O)n1CC(=O)OCC(=O)N(CC(C)C)c1c(N)n(Cc2ccccc2)c(=O)[nH]c1=O,-0.29%
12,COc1ccc(Br)cc1CN(C)CC(=O)Nc1cc([N+](=O)[O-])ccc1OC,0.1%
13,CC1CC1C(=O)OCC(=O)Nc1cccc(F)c1 (configuration not stated),1.09%
14,CC(C)(C)SCCNC(=O)c1cccc([N+](=O)[O-])c1,-0.01%
15,COC(=O)c1c(CCl)noc1C(=O)NC(C)C,0.17%
16,Cc1ccc(-c2ccnc3[nH]n(-c4ccccc4)c(=O)c23)cc1,0.1%
17,O=C(Nc1cccc(Cl)c1)Nc1ccccc1NS(=O)(=O)c1cccs1,38.9%
18,O=C(CCN1C(=O)c2ccccc2C1=O)Nc1cccc(F)c1,-0.06%
19,O=C(Nc1cc2c3c(c1)C1CCCC1CN3CC1CCCC21)c1ccc([N+](=O)[O-])cc1 (configuration not stated),-3.97%
